Read-out in assay [1]: Interleukin-1 alpha (IL1a), IL1A (gene 3552)
Put plainly: BSK_KF3CT_IL1a: BioMAP Diversity Plus: KF3CT Assay for Interleukin-1 alpha (IL1a) Biomarker Activity (AID 2283070). The conditions noted are these: primary human keratinocytes with fibroblasts; actives raise or lower the signal. An outline of the steps: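 Readout is IL-1a level by ELISA, compared bidirectionally with DMSO as baseline. Cells: human keratinocytes co-cultured with foreskin fibroblasts, harvested 24 h post-dose.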

Read-out in assay [2]: TIMP metallopeptidase inhibitor 2 (TIMP2), TIMP2 (gene 7077)
Put plainly: BSK_KF3CT_TIMP2: BioMAP Diversity Plus: KF3CT Assay for TIMP metallopeptidase inhibitor 2 (TIMP2) Biomarker Activity (AID 2283071). The conditions noted are these: primary human keratinocytes with fibroblasts; actives raise or lower the signal. Put shortly: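 Measurements come from ELISA detection of TIMP-2 at 24 hours in a dosed human keratinocyte and foreskin fibroblast co-culture. DMSO serves as negative control and baseline.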

Read-out in assay [3]: Transforming growth factor beta 1 (TGFb1), TGFB1 (gene 7040)
Put plainly: BSK_KF3CT_TGFb1: BioMAP Diversity Plus: KF3CT Assay for Transforming growth factor beta 1 (TGFb1) Biomarker Activity (AID 2283072). The following applies: primary human keratinocytes with fibroblasts; actives raise or lower the signal. Put shortly: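 TGF-b1 ELISA on a 24 h dosed co-culture of human keratinocytes and foreskin fibroblasts; cytotoxicity tracked in parallel cultures by SRB staining.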

Read-out in assay [4]: C-C motif chemokine 2 (Homo sapiens) (UniProt P13500)
The assay can be described thus: BSK_KF3CT_MCP1: BioMAP Diversity Plus: KF3CT Assay for Monocyte Chemoattractant Protein 1 (MCP1/CCL2) Biomarker Activity (AID 2283073). The conditions noted are these: primary human keratinocytes with fibroblasts; actives raise or lower the signal. An outline of the steps: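 Keratinocytes and foreskin fibroblasts were co-cultured, dosed with chemical, and sampled 24 h later. MCP-1 was quantified by ELISA, and the endpoint was analyzed with bidirectional fitting using DMSO as negative control.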

Read-out in assay [5]: Matrix Metallopeptidase 9 (MMP9), MMP9 (gene 4318)
The assay can be described thus: BSK_KF3CT_MMP9: BioMAP Diversity Plus: KF3CT Assay for Matrix Metallopeptidase 9 (MMP9) Biomarker Activity (AID 2283074). The conditions noted are these: primary human keratinocytes with fibroblasts; actives raise or lower the signal. Put shortly: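 Values come from bidirectional fitting relative to DMSO of MMP-9 levels, which were measured by ELISA. Measurements were taken 24 h after chemical dosing of a keratinocyte and foreskin fibroblast co-culture.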

Read-out in assay [6]: urokinase plasminogen activator (uPA), PLAU (gene 5328)
The assay can be described thus: BSK_KF3CT_uPA: BioMAP Diversity Plus: KF3CT Assay for urokinase plasminogen activator (uPA) Biomarker Activity (AID 2283075). The following applies: primary human keratinocytes with fibroblasts; actives raise or lower the signal. Put shortly: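 Values derive from bidirectional fitting against DMSO controls. Keratinocyte/foreskin fibroblast co-cultures received chemical; 24 h later uPA was detected by ELISA, with SRB total-protein staining in parallel wells for overt cytotoxicity.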

Read-out in assay [7]: CD40, CD40 (gene 958)
Put plainly: BSK_LPS_CD40: BioMAP Diversity Plus: LPS Assay for CD40 Biomarker Activity (AID 2283076). The conditions noted are these: primary human HUVEC with PBMC; actives raise or lower the signal. An outline of the steps:
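CD40 signal, measured by ELISA, is fitted in both directions relative to DMSO vehicle. The system is an LPS-driven human vascular primary co-culture of endothelial cells and PBMC, sampled 24 h after compound addition.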

Read-out in assay [8]: Interleukin-8 (IL8), CXCL8 (gene 3576)
The assay can be described thus: BSK_LPS_IL8: BioMAP Diversity Plus: LPS Assay for Interleukin-8 (IL8) Biomarker Activity (AID 2283078). The following applies: primary human HUVEC with PBMC; actives raise or lower the signal. An outline of the steps: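 Endothelial cells and PBMC from human donors are co-cultured, treated with chemicals and LPS, then assayed for IL-8 by ELISA after 24 h. Parallel SRB staining (0.1% SRB after 10% TCA fixation, 560 nm) flags cytotoxicity.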

Assay [9] in a line: BSK_LPS_SRB: Viability Assessment in the BioMAP Diversity Plus: LPS Assay (AID 2283079).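 Note: total protein by sulforhodamine B absorbance as a cytotoxicity measure; measured one day after compound addition; fitted in both directions against DMSO so loss or gain of signal counts.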 The following applies: primary human HUVEC with PBMC. Put shortly: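 Overt cytotoxicity was gauged by sulforhodamine B total-protein staining in a primary human vascular endothelial and mononuclear cell co-culture 24 h post-dosing. Activity was fitted in both directions relative to DMSO.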

Read-out in assay [10]: Interleukin-1 alpha (IL1a), IL1A (gene 3552)
The assay can be described thus: BSK_LPS_IL1a: BioMAP Diversity Plus: LPS Assay for Interleukin-1 alpha (IL1a) Biomarker Activity (AID 2283080). The following applies: primary human HUVEC with PBMC; actives raise or lower the signal. An outline of the steps: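 Measured: IL-1 alpha via ELISA at 24 h in LPS-activated human umbilical vein endothelium–PBMC co-culture. Baseline: DMSO, bidirectional fitting.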

Read-out in assay [11]: Monocyte Chemoattractant Protein-1 (MCP1), CCL2 (gene 6347)
The assay can be described thus: BSK_LPS_MCP1: BioMAP Diversity Plus: LPS Assay for Monocyte Chemoattractant Protein-1 (MCP1) Biomarker Activity (AID 2283081). The following applies: primary human HUVEC with PBMC; actives raise or lower the signal. Put shortly:
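LPS-stimulated HUVEC/PBMC co-culture; chemical, 24 h; MCP-1 by ELISA; bidirectional fit vs DMSO; cytotoxicity via SRB (0.1% stain, 10% TCA fix, 560 nm) in parallel wells.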

Assay [12] is described as follows: BSK_LPS_PGE2: BioMAP Diversity Plus: LPS Assay for Prostaglandin E2 (PGE2) Biomarker Activity (AID 2283082).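 For AC50: secreted prostaglandin E2 measured by ELISA in LPS-stimulated co-culture.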 The conditions noted are these: primary human HUVEC with PBMC; actives raise or lower the signal. An outline of the steps:
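Primary human endothelial cells and blood mononuclear cells, co-cultured with LPS, receive test chemical; PGE2 ELISA follows at 24 h, with SRB-stained parallel cultures flagging cytotoxicity.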

Read-out in assay [13]: Macrophage colony-stimulating factor (MCSF), CSF1 (gene 1435)
Put plainly: BSK_LPS_MCSF: BioMAP Diversity Plus: LPS Assay for Macrophage colony-stimulating factor (MCSF) Biomarker Activity (AID 2283083). The following applies: primary human HUVEC with PBMC; actives raise or lower the signal. An outline of the steps:
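Compound is added to a human vascular primary co-culture of umbilical vein endothelium and blood mononuclear cells. After 24 h, M-CSF is quantified by ELISA. Signal changes are fitted in both directions against DMSO.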

Read-out in assay [14]: Tissue Factor, F3 (gene 2152)
The assay can be described thus: BSK_LPS_TissueFactor: BioMAP Diversity Plus: LPS Assay for Tissue Factor Biomarker Activity (AID 2283084). The following applies: primary human HUVEC with PBMC; actives raise or lower the signal. Put shortly: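 In this co-culture system of umbilical vein endothelium with PBMC, stimulated with LPS, cell-surface CD142 is detected by ELISA at 24 h. Endpoint values derive from bidirectional fitting, DMSO serving as baseline.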

Read-out in assay [15]: Tumor necrosis factor (Homo sapiens) (UniProt P01375)
Put plainly: BSK_LPS_TNFa: BioMAP Diversity Plus: LPS Assay for Tumour Necrosis Factor alpha (TNFa) Biomarker Activity (AID 2283085).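 For AC50: TNFa protein level quantified by ELISA in the co-culture.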 The following applies: primary human HUVEC with PBMC; actives raise or lower the signal. Put shortly:
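ELISA-based TNFa endpoint in a human endothelial–PBMC co-culture sampled 24 h post-exposure. Curves were fitted in both directions using DMSO as baseline of activity.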

Read-out in assay [16]: Vascular cell adhesion molecule 1 (VCAM1), VCAM1 (gene 7412)
The assay can be described thus: BSK_LPS_VCAM1: BioMAP Diversity Plus: LPS Assay for Vascular cell adhesion molecule 1 (VCAM1) Biomarker Activity (AID 2283086). The following applies: primary human HUVEC with PBMC; actives raise or lower the signal. Put shortly: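 Measured by ELISA: VCAM-1 in LPS-activated HUVEC/PBMC co-cultures 24 h after treatment. Values reflect bidirectional fitting with DMSO as baseline.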

Read-out in assay [17]: CD38, CD38 (gene 952)
Put plainly: BSK_SAg_CD38: BioMAP Diversity Plus: SAg Assay for CD38 Biomarker Activity (AID 2283087). The following applies: primary human HUVEC with PBMC; actives raise or lower the signal. Put shortly:
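Measures CD38 on a human endothelial/PBMC co-culture driven by SEB and TSST-1, 24 h after compound exposure, using ELISA with fluorescence detection; DMSO defines baseline for bidirectional curve fitting.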

Read-out in assay [18]: CD40, CD40 (gene 958)
Put plainly: BSK_SAg_CD40: BioMAP Diversity Plus: SAg Assay for CD40 Biomarker Activity (AID 2283088). The conditions noted are these: primary human HUVEC with PBMC; actives raise or lower the signal. Put shortly: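 Fluorescence ELISA read-out of CD40 from umbilical vein endothelium plus peripheral blood mononuclear cells, sampled 24 h after dosing. Values come from bidirectional curve fitting with DMSO as baseline.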

Read-out in assay [19]: CD69, CD69 (gene 969)
Put plainly: BSK_SAg_CD69: BioMAP Diversity Plus: SAg Assay for CD69 Biomarker Activity (AID 2283089). The conditions noted are these: primary human HUVEC with PBMC; actives raise or lower the signal. An outline of the steps:
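HUVEC co-cultured with PBMC were dosed with chemical, and CD69 was measured by ELISA with fluorescence read-out 24 h later. Bidirectional curve fitting used DMSO as negative control and activity baseline.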

Read-out in assay [20]: E-selectin (Homo sapiens) (UniProt P16581)
Put plainly: BSK_LPS_Eselectin: BioMAP Diversity Plus: LPS Assay for Eselectin Biomarker Activity (AID 2283077). The conditions noted are these: primary human HUVEC with PBMC; actives raise or lower the signal. An outline of the steps: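 Signal of E-selectin, detected by ELISA, served as the endpoint; cells were umbilical vein endothelium with PBMC, read 24 h after treatment. DMSO defined baseline, and both increases and decreases were fitted.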

Each structure is given as a SMILES string. Calls of active or inactive are those of the source. Rule for the calls: active = hit-call score of the fitted dose curve at least 0.9, where 1 is the maximum; inactive = score below 0.9.

Sequence of Tumor necrosis factor (Homo sapiens) (P01375 whole entry, looked up): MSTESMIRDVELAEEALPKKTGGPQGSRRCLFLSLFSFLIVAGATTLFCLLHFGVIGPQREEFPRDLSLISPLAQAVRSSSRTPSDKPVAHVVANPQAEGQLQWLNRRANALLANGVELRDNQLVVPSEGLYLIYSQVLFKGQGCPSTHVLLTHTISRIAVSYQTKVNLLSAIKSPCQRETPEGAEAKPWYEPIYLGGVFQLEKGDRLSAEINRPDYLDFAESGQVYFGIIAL
Sequence of E-selectin (Homo sapiens) (P16581 whole entry, looked up): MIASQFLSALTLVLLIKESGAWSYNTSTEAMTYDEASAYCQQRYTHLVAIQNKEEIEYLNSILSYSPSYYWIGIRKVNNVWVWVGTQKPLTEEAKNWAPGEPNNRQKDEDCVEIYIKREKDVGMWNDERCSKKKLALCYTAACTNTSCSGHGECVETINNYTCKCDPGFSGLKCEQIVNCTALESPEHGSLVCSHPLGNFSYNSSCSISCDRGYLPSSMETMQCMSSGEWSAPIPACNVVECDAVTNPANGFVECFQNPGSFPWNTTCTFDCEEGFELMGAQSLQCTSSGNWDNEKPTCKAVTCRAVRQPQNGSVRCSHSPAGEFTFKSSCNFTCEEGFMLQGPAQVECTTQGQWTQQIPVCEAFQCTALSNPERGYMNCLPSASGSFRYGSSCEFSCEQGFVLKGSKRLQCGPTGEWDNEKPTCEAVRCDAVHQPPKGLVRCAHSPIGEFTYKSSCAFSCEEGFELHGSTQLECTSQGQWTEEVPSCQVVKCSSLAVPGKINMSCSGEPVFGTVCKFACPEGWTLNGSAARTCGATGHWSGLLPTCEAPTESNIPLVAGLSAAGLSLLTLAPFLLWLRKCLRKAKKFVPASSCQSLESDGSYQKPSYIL

As for `CC(C)(C)c1ccc(O)cc1`, the outcome in assay [1], in assay [2], in assay [3], in assay [4], in assay [5] and in assay [6] was inactive. In addition, the outcome in assay [7], in [8], in [9], in assay [10], in [11] and in assay [13] was inactive. The result in [14], in [15], in [16], in [17], in assay [18] and in assay [19] was inactive. For the same compound, the half-maximal activity concentration (AC50) in [12] is 3.65 µM (active).

In the case of `c1ccc2c(c1)sc1ccccc12`, the result in assay [1], in assay [2], in assay [3], in assay [4], in assay [5] and in assay [6] was inactive. In addition, the result in [7], in [8], in [9], in assay [10], in assay [11] and in assay [13] was inactive. Also, the outcome in assay [14], in [16], in assay [17], in assay [18] and in assay [19] was inactive. Further, the concentration at half-maximal activity (AC50) in assay [12] is 0.596 µM (active).

Turning to `CCOP(=S)(Oc1ccc([N+](=O)[O-])cc1)c1ccccc1` (stereo unspecified), the result in assay [1], in assay [2], in assay [3], in [4], in [5] and in assay [6] was inactive. In addition, the outcome in assay [7], in [20], in assay [8], in [9], in [10] and in assay [11] was inactive. Further, the outcome in assay [12], in [14], in assay [16] and in assay [19] was inactive. Moreover, the AC50 was 2.84 µM (active) in [15], 14.2 µM (active) in [17] and 14 µM (active) in assay [18].

By AC50 is commonly meant the midpoint of the concentration-response curve, whichever way the signal moves.

The values above are taken from PubChem BioAssay (EPA / NIEHS).
